# Results with a measured potency or affinity are listed apart. A number with no mark means an inactive call.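 The calls were made as follows: active = falling signal curve whose fitted half-maximal dose lies at or below the top valid tested dose; inconclusive = flat fit showing 30 to 70% loss, or poor fit; inactive = rising signal, flat within 30%, or half-maximal dose above top.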
# Test: HepG2 cell cytotoxicity, dose response, cytotoxicity control, ATP luminescence, dry powder, Set4 (AID 743143)
# Conditions: HepG2 viability, CellTiter-Glo ATP luminescence, 72 h; series mostly up to 26 µM; activity change, negative = cytotoxicity: at the top concentration
row,SMILES,"activity change, negative = cytotoxicity"
1,O=C(CNC(=O)c1ccc(Cl)cc1)N[C@@H]1CCCc2ccccc21,1.92%
2,O=C(CCNC(=O)c1ccc(Cl)cc1)NC1CCCCC1,8.22%
3,O=C(CCNC(=O)c1ccc(Cl)cc1)N[C@H]1CCCc2ccccc21,-7.67%
4,O=C(CCNC(=O)c1ccc2c(c1)OC(F)(F)O2)N[C@@H]1CCCc2ccccc21,-0.347%
5,O=C(CCNC(=O)c1ccc(OC(F)(F)F)cc1)N[C@@H]1CCCc2ccccc21,-18.2%
6,O=C(CCNC(=O)c1ccc(Cl)c(Cl)c1)N[C@@H]1CCCc2ccccc21,-13.4%
7,CC(CC(=O)NC1CCCc2ccccc21)NC(=O)c1ccccc1 (configuration not stated),-8.93%
8,O=C(CCCNC(=O)c1ccc(C(F)(F)F)cc1)N[C@@H]1CCCc2ccccc21,-4.36%
9,O=C(CNC(=O)c1ccc(OC(F)(F)F)cc1)N[C@@H]1CCCc2ccccc21,11.1%
10,O=C(CCNC(=O)c1ccccc1)N[C@@H]1CCCc2ccccc21,5.01%
11,O=C(Cc1ccc(Cl)cc1)NCCC(=O)N[C@@H]1CCCc2ccccc21,7.64%
12,O=C(CCNC(=O)c1ccc(Cl)cc1)NC1CCCc2ccccc21 (configuration not stated),-25.1%
13,O=C(NC1CCc2ccccc21)C1CCCN(C(=O)c2ccc(Cl)cc2)C1 (configuration not stated),-6.73%
14,CC(=O)NCCC(=O)N[C@@H]1CCCc2ccccc21,-4.47%
15,CC(c1ccccc1)N(C)C(=O)CCNC(=O)c1ccc(Cl)cc1 (configuration not stated),20.6%
16,COc1ccc(C(=O)NCCC(=O)N[C@@H]2CCCc3ccccc32)cc1,-11.5%
17,CC(C)(C)OC(=O)NCCC(=O)N[C@H]1CCCc2ccccc21,-10%
18,O=C(CCNC(=O)c1ccc(Cl)cc1)N[C@@H]1CCCc2ccccc21,-3.06%
19,O=C(CCCNC(=O)c1ccc(Cl)cc1)N[C@@H]1CCCc2ccccc21,0.579%
20,COc1ccccc1C(=O)NCCC(=O)NC1CCCc2ccccc21 (configuration not stated),15.7%
21,C[C@@H](NC(=O)CCNC(=O)c1ccc(Cl)cc1)c1ccccc1,-1.89%
22,O=C(CNC(=O)c1ccc(C(F)(F)F)cc1)N[C@@H]1CCCc2ccccc21,18.8%

# — PubChem BioAssay AID743143 (Broad Institute, 2013)
